Reference: PubChem BioAssay AID743335 (Broad Institute, 2014)
A number with no mark means an inactive call.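 The calls were made as follows: active = cell killing, with a fitted half-maximal concentration at or below twice the top valid dose tested; inconclusive = flat curve with moderate signal loss, or a poor fit; inactive = effect in the rising direction, plus the rest.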

experiment: HEK293T cytotoxicity, dose response, cytotoxicity control, cell-based, ATP luminescence, dry powder, set 11 (AID 743335); settings: HEK293T viability, ATP luminescence (CellTiter-Glo), 72 h; series mostly up to 15 µM; activity change, negative = cytotoxicity: at the top concentration

Compound | activity change, negative = cytotoxicity
CN(C)CCCN(Cc1cc2ccccc2[nH]c1=O)C(=O)Nc1ccccc1 | -18.9%
COc1cccc2sc(NC(=O)c3cc(S(=O)(=O)N(C)C)ccc3N3CCCC3)nc12 | -2.09%
CN(C)S(=O)(=O)c1ccc(N2CCCC2)c(C(=O)Nc2nccs2)c1 | 0.72%
CN(C)S(=O)(=O)c1ccc(N2CCCC2)c(C(=O)Nc2cccc(F)c2)c1 | -17.6%
COc1ccc2nc(NC(=O)c3cc(S(=O)(=O)N(C)C)ccc3N3CCCC3)sc2c1 | -15.4%
Cc1cnc(NC(=O)c2cc(S(=O)(=O)N3CCCCC3)ccc2N2CCCC2)s1 | 2.61%
Cc1csc(NC(=O)c2cc(S(=O)(=O)N(C)C)ccc2N2CCCC2)n1 | -9.89%
Cc1cnc(NC(=O)c2cc(S(=O)(=O)N(C)C)ccc2C2CCCC2)s1 | -12.9%
Cc1cnc(NC(=O)c2cc(S(=O)(=O)N(C)C)ccc2N2CCCC2)s1 | -25.8%
Cc1ccc(NC(=O)c2cc(S(=O)(=O)N(C)C)ccc2N2CCCC2)cc1 | -8.27%
COc1ccc2sc(NC(=O)c3cc(S(=O)(=O)N(C)C)ccc3N3CCCC3)nc2c1 | 4.68%
CN(C)S(=O)(=O)c1ccc(N2CCCC2)c(C(=O)Nc2ccccc2)c1 | -12.8%
Cc1cnc(NC(=O)c2cc(S(=O)(=O)N3CCCC3)ccc2N2CCCC2)s1 | -2.37%
Cc1cnc(NC(=O)c2cc(S(=O)(=O)N3CCOCC3)ccc2N2CCCC2)s1 | -2.27%
Cc1cnc(NC(=O)c2cc(S(=O)(=O)N(C)C)ccc2N(C)C)s1 | -17.5%
CN(C)S(=O)(=O)c1ccc(N2CCCC2)c(C(=O)Nc2nc3ccccc3s2)c1 | -6.3%
